Results as given in PubChem BioAssay AID1159580 (chemical genetic matrix, 2015).
Values joined by “and” are separate entries in the source; they are usually repeats but may differ in a detail not shown here. Equal entries are not always repeated. The campaign covered roughly 5,500 compounds. About 2,000 (36%) were called active. About 18% were inconclusive and are not listed. No stated cut-off is given here; in the data, active means normalized growth mostly below about 0.91 (no sharp cut-off); inconclusive means no clear call, values can overlap the other calls; inactive means mostly above about 0.92. The list shows a part of the results.

Assay: chemical genetic growth profiling, strain panel (AID 1159580);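 further: tested at 20 µM; growth read once vehicle control cultures reached saturation at 30 °C; 1 = growth at the plate median or of vehicle wells; lower values mean less growth of the strain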
Settings: S. cerevisiae deletion strains, growth OD

Measured: normalized growth

NCCCC[C@H](N[C@@H](CCc1ccccc1)C(=O)O)C(=O)N1CCC[C@H]1C(=O)O
inactive: locus YAL021C, strain ccr4, hits give low values 1.01 | locus YAL026C, strain drs2, hits give low values 1.02 | locus YAL030W, strain snc1, hits give low values 0.978 | locus YBL061C, strain skt5, hits give low values 1.01 | locus YBR009C, strain hhf1, hits give low values 0.98 | locus YBR021W, strain FUR4, hits give low values 1.01 | locus YBR023C, strain chs3, hits give low values 0.998 | locus YBR171W, strain sec66, hits give low values 1.02 | locus YBR229C, strain ROT2, hits give low values 0.962 | locus YBR231C, strain swc5, hits give low values 1.01 | locus YBR279W, strain paf1, hits give low values 0.998 | locus YCL011C, strain gbp2, hits give low values 0.997 | locus YCL016C, strain dcc1, hits give low values 0.99 | locus YCL029C, strain bik1, hits give low values 0.992 | locus YCL069W, strain vba3, hits give low values 1.03 | locus YCR088W, strain abp1, hits give low values 1.03 | locus YDL005C, strain med2, hits give low values 1.03 | locus YDL035C, strain GPR1, hits give low values 0.995 | locus YDL040C, strain nat1, hits give low values 0.998 | locus YDL074C, strain BRE1, hits give low values 0.932 | locus YDL101C, strain DUN1, hits give low values 0.982 | locus YDL134C, strain PPH21, hits give low values 1 | locus YDL185W, strain tfp1, hits give low values 0.989 | locus YDL192W, strain arf1, hits give low values 0.992 | locus YDR001C, strain nth1, hits give low values 1.01 | locus YDR069C, strain doa4, hits give low values 0.935 | locus YDR101C, strain arx1, hits give low values 0.995 | locus YDR137W, strain rgp1, hits give low values 0.994 | locus YDR150W, strain NUM1, hits give low values 0.99 | locus YDR159W, strain sac3, hits give low values 0.923 | locus YDR162C, strain NBP2, hits give low values 0.994 | locus YDR195W, strain ref2 0.987 | locus YDR297W, strain sur2, hits give low values 0.979 | locus YDR318W, strain mcm21, hits give low values 1 | locus YDR334W, strain swr1, hits give low values 1.01 | locus YDR335W, strain msn5, hits give low values 0.972 | locus YDR388W, hits give low values 0.993 | locus YDR392W, strain spt3, hits give low values 1.01 | locus YDR502C, strain sam2, hits give low values 0.999 | locus YEL003W, strain gim4, hits give low values 1.02 | locus YEL037C, strain rad23, hits give low values 1.01 | locus YEL061C, strain CIN8 (second series), hits give low values 1.02 | locus YEL061C, strain CIN8, hits give low values 0.978 | locus YER015W, strain faa2, hits give low values 1 | locus YER016W, strain bim1, hits give low values 0.997 | locus YER110C, hits give low values 0.989 | locus YER111C, strain swi4, hits give low values 1.02 | locus YER155C, strain BEM2 (second series), hits give low values 0.994 | locus YER155C, strain BEM2, hits give low values 0.996 | locus YER167W, strain BCK2, hits give low values 0.989 | locus YFR010W, strain ubp6, hits give low values 1.01 | locus YGL078C, strain dbp3, hits give low values 1 | locus YGL086W, strain mad1, hits give low values 0.982 | locus YGL167C, strain pmr1, hits give low values 1.01 | locus YGL173C, strain kem1, hits give low values 1.04 | locus YGL227W, strain vid30, hits give low values 1.01 | locus YGL240W, strain doc1, hits give low values 0.92 | locus YGL248W, strain PDE1, hits give low values 0.966 | locus YGL253W, strain hxk2, hits give low values 0.971 | locus YGR135W, strain pre9, hits give low values 1.01 | locus YGR252W, strain gcn5, hits give low values 1.02 | locus YHR013C, strain ard1, hits give low values 1.01 | locus YHR027C, strain rpn1, hits give low values 0.985 | locus YHR030C, strain SLT2, hits give low values 0.996 and 1.03 | locus YHR079C, strain IRE1 (second series), hits give low values 0.999 | locus YHR079C, strain IRE1, hits give low values 1.05 | locus YHR094C, strain hxt1, hits give low values 0.995 | locus YHR129C, strain ARP1, hits give low values 0.997 | locus YHR142W, strain chs7, hits give low values 1.03 | locus YHR200W, strain rpn10, hits give low values 1 | locus YIL066C, strain RNR3, hits give low values 0.973 | locus YIL073C, strain SPO22, hits give low values 1.06 | locus YIL125W, strain kgd1, hits give low values 0.993 | locus YIR030C, strain dcg1, hits give low values 0.993 | locus YJL092W, strain hpr5, hits give low values 1.02 | locus YJL095W, strain BCK1 (second series), hits give low values 0.972 | locus YJL095W, strain BCK1, hits give low values 0.968 and 1.01 | locus YJL115W, strain asf1, hits give low values 1.01 | locus YJL129C, strain trk1, hits give low values 1.04 | locus YJL134W, strain LCB3, hits give low values 0.994 | locus YJL154C, strain vps35, hits give low values 1.03 | locus YJL164C, strain tpk1, hits give low values 1.02 | locus YJL166W, strain qcr8, hits give low values 0.989 | locus YJL168C, strain set2, hits give low values 0.995 | locus YJL187C, strain SWE1 (second series), hits give low values 0.971 | locus YJR043C, strain POL32, hits give low values 0.986 | locus YJR066W, strain TOR1, hits give low values 0.969 | locus YJR075W, strain HOC1, hits give low values 0.979
